28 compounds from PubChem BioAssay (NCATS) can be followed below.

Structures are written as SMILES. Several values for one entry are separate records, joined by “and”; a condition that tells them apart may be missing. Equal values may be shown once. Activity calls are given as the source filed them. Calls follow the shape of the dose curve; as a rule, active = well fitted activation curve with a large enough effect; inconclusive = small, poorly fitted or top-dose-only effect; inactive = no such curve, though single readings can be large or run the other way.
Potency is read from the fitted curve at half-maximal effect.

The target of the assay is Cytochrome P450 3A4 (Homo sapiens) (UniProt P08684). The assay can be described thus: qHTS Assay for Activators of Cytochrome P450 3A4 (AID 885). Also: nearly all actives have a fitted effect of over 65% in size. The settings on record: recombinant CYP3A4, Luciferin-PPXE luminescence, 60 min; series mostly up to 57.1 µM; activity change, positive = activation: at the top concentration. As to the method: NIH Molecular Libraries Screening Centers Network [MLSCN]
Sequence of Cytochrome P450 3A4 (Homo sapiens) (P08684 whole entry, looked up): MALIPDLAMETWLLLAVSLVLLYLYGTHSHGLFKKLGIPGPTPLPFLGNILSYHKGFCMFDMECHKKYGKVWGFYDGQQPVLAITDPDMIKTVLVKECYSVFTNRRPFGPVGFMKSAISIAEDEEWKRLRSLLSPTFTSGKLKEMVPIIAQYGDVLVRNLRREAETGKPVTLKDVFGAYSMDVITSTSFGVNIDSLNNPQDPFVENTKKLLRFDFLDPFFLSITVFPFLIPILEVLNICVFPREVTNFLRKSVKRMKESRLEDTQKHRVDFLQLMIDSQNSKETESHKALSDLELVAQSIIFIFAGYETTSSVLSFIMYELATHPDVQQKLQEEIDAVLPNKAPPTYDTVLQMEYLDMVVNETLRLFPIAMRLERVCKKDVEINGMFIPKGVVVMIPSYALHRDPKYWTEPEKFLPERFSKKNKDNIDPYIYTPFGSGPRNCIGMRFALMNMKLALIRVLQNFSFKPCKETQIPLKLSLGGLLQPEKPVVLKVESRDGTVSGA
NIH Chemical Genomics Center [NCGC]
The P450 gene superfamily is involved in the metabolism and clearance of xenobiotics. This assay used human CYP3A4 to measure the dealkylation of luciferin-6' phenylpiperazinylyl (Luciferin-PPXE; […]) to luciferin. The luciferin is then measured by luminescence after the addition of a luciferase detection reagent. Luciferin-PPXE concentration in the assay was equal to its KM for CYP3A4. Inhibitors and some substrates limit the production of luciferin, and decrease measured luminescence; activators increase the production of luciferin and luminescence.
NCGC Assay Protocol Summary:
Two uL of enzyme and substrate mix (final concentrations: 20nM CYP3A4, 25uM Luciferin-PPXE, 200mM KPO4) were dispensed into a white, solid bottom 1536-well microtiter plate. 23nL of compound was transferred by a pin tool. The plate was incubated at RT for 10 min. Two uL of an NADPH regeneration solution (Promega supplied reagent) was dispensed and the reaction was allowed to continue for 60 min at RT. Then the reaction was stopped by reconstituted luciferin detection buffer. After another 20 min of incubation the plate was read on the ViewLux (Perkin Elmer) at 60 sec exposure and 2x2 binning. This protocol was carried out with Promega-Glo reagents and further information can be found at http://www.promega.com/tbs/tb325/tb325.pdf. Data were normalized to the to AC100 inhibition (57 uM ketoconazole).
Keywords: P450, CYP2D6, Luciferase, MLSMR, MLSCN, NIH Roadmap, qHTS, NCGC
(qHTS replaces the single test concentration by a dilution series.)
Turning to `CCCCNc1c(C(=O)OCC)c(C)nc2c1cnn2CC`, the “activity change, positive = activation” value is -66.1% [at 25.6 µM] (inactive).

On to `CCO/C([O-])=N/c1c[n+](N2CCOCC2)no1`, for which the “activity change, positive = activation” value was -43.9% (inactive).

For `COC(=O)[C@H]1[C@H]2C[C@@H]3c4[nH]c5cc(OC)ccc5c4CCN3C[C@H]2C[C@@H](OC(=O)c2cc(OC)c(OC)c(OC)c2)[C@@H]1OC`, the “activity change, positive = activation” value was -57% (inactive).

With `O=C(CCNNC(=O)c1ccncc1)NCc1ccccc1`, the “activity change, positive = activation” value was -88.5% (inactive).

On to `CCOC(=O)c1cnc2c(cnn2CC)c1NN=C(C)C`, for which the “activity change, positive = activation” value is -83.3% (inactive).

As to `Cc1nc2ccccn2c(=O)c1CCN1CCC(C(=O)c2ccc(F)cc2)CC1`, the “activity change, positive = activation” value is -32.9% (inactive).

Turning to `COc1cc2c(cc1OC)-c1cc(=Nc3c(C)cc(C)cc3C)n(C)c(=O)n1CC2`, the “activity change, positive = activation” value was -34.2% (inactive).

For the compound `Cc1ccc(Cl)c(Nc2ccccc2C(=O)O)c1Cl`, the Potency is 20 µM (active) and 12.6 µM (active) and 25.1 µM (active).

For the compound `NC(N)=NC(=O)Cc1c(Cl)cccc1Cl`, the “activity change, positive = activation” value is -67.4% (inactive).

With `c1cc(CN2CCCCC2)cc(OCCCNc2nc3ccccc3s2)c1`, the “activity change, positive = activation” value was -49.7% (inactive).

In the case of `C[C@]12CCC(=O)C=C1CC[C@@H]1[C@@H]2C(=O)C[C@@]2(C)[C@H]1CC[C@]2(O)C(=O)CO`, the “activity change, positive = activation” value was -55.6% (inactive).

With `CCCCCCCC/C=C\CCCCCCCC(=O)NCc1ccc(O)c(OC)c1`, the “activity change, positive = activation” value was -70.8% (inactive).

In the case of `N[C@@H](COP(=O)(O)O)C(=O)O`, the “activity change, positive = activation” value was -38% (inactive).

Consider `CCCC(C(=O)OCCN(CC)CC)(c1ccccc1)c1ccccc1`, for which the Potency entry is “inactive”.

With `Brc1c(NC2=NCCN2)ccc2nccnc12`, the “activity change, positive = activation” value was -54.3% (inactive).

`COC(=O)[C@@H](N)Cc1ccc(O)c(O)c1`: the “activity change, positive = activation” value is -39.5% (inactive).

With `CN(C)CCOC(=O)COc1ccc(Cl)cc1`, the “activity change, positive = activation” value is -39.2% (inactive).

Take `OCCN1CCN(CCCN2c3ccccc3C=Cc3ccccc32)CC1`: the “activity change, positive = activation” value was -30.2% (inactive).

In the case of `C[C@]12C=CC(=O)C=C1CC[C@H]1[C@@H]3C[C@@H](O)[C@](O)(C(=O)CO)[C@@]3(C)C[C@H](O)[C@@]12F`, the “activity change, positive = activation” value is -41.7% (inactive).

`Cc1nc2sccn2c(=O)c1CCN1CCC(=C(c2ccc(F)cc2)c2ccc(F)cc2)CC1`: the “activity change, positive = activation” value was -41.8% (inactive).

Turning to `c1cnc(N2CCN(Cc3ccc4c(c3)OCO4)CC2)nc1`, the Potency entry was “inactive”.

`CN(C(=O)CCCOc1ccc2[nH]c(=O)ccc2c1)C1CCCCC1`: the “activity change, positive = activation” value is -45.2% (inactive).

`COc1ccc(CN(CCN(C)C)c2ccccn2)cc1`: the “activity change, positive = activation” value was -35.5% (inactive).

Take `CN1CCN(C2=Nc3ccccc3Oc3ccc(Cl)cc32)CC1`: the Potency entry was “inactive”.

Consider `O=C1NCN(c2ccccc2)C12CCN(CCCC(c1ccc(F)cc1)c1ccc(F)cc1)CC2`, for which the “activity change, positive = activation” value was -35.3% (inactive).

For `CC1=NS(=O)(=O)c2cc(Cl)ccc2N1`, the “activity change, positive = activation” value is -40.5% (inactive).

Regarding `CCN1CCc2nc(N)oc2CC1`, the “activity change, positive = activation” value was -27.2% (inactive).

On to `C[n+]1cc2c3c(ccc2c2ccc4cc5c(cc4c21)OCO5)OCO3`, for which the Potency entry was “inactive”.
